Assay results: the supplement of paper PMC8540655

These compounds were tested on Aedes aegypti larvae (assay: larval motility relative to same well at 0 h (fraction); higher = more motile (less active compound), active = 0.4 or less). Conditions: 10 µM; 2 h.
Description: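 MMV Pandemic Response Box compounds were tested at 10 µM (1% v/v DMSO) on Aedes aegypti larvae (18-24 h after hatching, about 10 per well, 96-well plates). Motility was quantified with INVAPP (200-frame movies) at 0, 2 and 24 h. Each well's motility was divided by its own 0 h score, and the median of 3 independent screens is reported.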

Row | SMILES | larval motility
1 | Nc1c(C(=O)NCc2ccco2)c2nc3ccccc3nc2n1CCN1CCCCC1 | 0.782 (inactive)
2 | NC1(C(=O)O)CCP(=O)(O)CC1 (centres undefined) | 0.238 (active)
3 | C[C@@]1(O)[C@H](O)[C@@H](CO)O[C@H]1n1ccc2c(N)ncnc21 | 0.65 (inactive)
4 | CN1C(=O)C(c2ccccc2)C(=O)N(c2ccccc2)c2cc(C(F)(F)F)ccc21 (centres undefined) | 0.796 (inactive)
5 | C[N+]1(C)CCCC(OC(=O)C(O)(c2ccccc2)c2ccccc2)C1 (centres undefined) | 0.776 (inactive)
6 | COc1ccccc1CN[C@H]1C2CCN(CC2)[C@H]1C(c1ccccc1)c1ccccc1 | 0.829 (inactive)
7 | COC(=O)Nc1nc2ccccc2[nH]1 | 0.867 (inactive)
8 | CC(C)Oc1cccc(NC(=O)c2ccccc2C(F)(F)F)c1 | 0.405 (inactive)
9 | COc1cc(C(C)(C)CCCC(C)C)cc(OC)c1OC | 1.11 (inactive)
10 | O=C(NC12CC3CC(CC(C3)C1)C2)c1cc2ccccc2[nH]1 | 0.685 (inactive)
11 | CCCCc1ccc(C(=O)O)nc1 | 0.853 (inactive)
12 | CCN1CCN(Cc2nc3ccc([N+](=O)[O-])cc3c(=O)n2-c2ccccc2F)CC1 | 0.54 (inactive)

Same assay, conditions: 10 µM; 24 h

Row | SMILES | larval motility
13 | Nc1c(C(=O)NCc2ccco2)c2nc3ccccc3nc2n1CCN1CCCCC1 | 0.543 (inactive)
14 | NC1(C(=O)O)CCP(=O)(O)CC1 (centres undefined) | 1.44 (inactive)
15 | C[C@@]1(O)[C@H](O)[C@@H](CO)O[C@H]1n1ccc2c(N)ncnc21 | 0.788 (inactive)
16 | CN1C(=O)C(c2ccccc2)C(=O)N(c2ccccc2)c2cc(C(F)(F)F)ccc21 (centres undefined) | 0.84 (inactive)
17 | C[N+]1(C)CCCC(OC(=O)C(O)(c2ccccc2)c2ccccc2)C1 (centres undefined) | 0.656 (inactive)
18 | COc1ccccc1CN[C@H]1C2CCN(CC2)[C@H]1C(c1ccccc1)c1ccccc1 | 0.616 (inactive)
19 | COC(=O)Nc1nc2ccccc2[nH]1 | 0.986 (inactive)
20 | CC(C)Oc1cccc(NC(=O)c2ccccc2C(F)(F)F)c1 | 0.543 (inactive)
21 | COc1cc(C(C)(C)CCCC(C)C)cc(OC)c1OC | 1.04 (inactive)
22 | O=C(NC12CC3CC(CC(C3)C1)C2)c1cc2ccccc2[nH]1 | 1.27 (inactive)
23 | CCCCc1ccc(C(=O)O)nc1 | 0.63 (inactive)
24 | CCN1CCN(Cc2nc3ccc([N+](=O)[O-])cc3c(=O)n2-c2ccccc2F)CC1 | 2.49 (inactive)
